Sampled rows, rich in hits. Any-hit rate of the full collection: about 1.7%.
EBNA-1 inh: blocks EBNA-1 binding to DNA; EBNA-1 DNA binding, fluorescence polarization; inhibition, % at 14.8 µM; 300,000 compounds, 0.34% hits; in the data active means inhibition above about 28%
LYPLA1 inh: blocks human lysophospholipase 1, a PME1 counter-screen | O75608 | recombinant LYPLA1, FP-Rh probe fluorescence polarization | inhibition, % at 5.9 µM | 320,000 compounds, 0.16% hits;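 active means inhibition above the mean of all tested compounds plus 3 SD, set per campaign, cut at about 14% in these data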;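 further: inhibitors block serine hydrolase probe labeling of LYPLA1 so polarization falls; 0% = enzyme with DMSO and 100% = wells lacking LYPLA1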
PAD4 FP inh: blocks human protein arginine deiminase 4. recombinant PAD4, RCA probe fluorescence polarization. inhibition, % at 6.36 µM. 330,000 compounds, 0.41% hits. AID 485272;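 active means percent inhibition above a cutoff equal to the mean of all tested compounds plus 3 SD, cut at about 15% in these data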;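 further: 0% = PAD4 with RCA probe and DMSO and 100% = probe without PAD4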
Target sequence (Q9UM07 whole entry, looked up): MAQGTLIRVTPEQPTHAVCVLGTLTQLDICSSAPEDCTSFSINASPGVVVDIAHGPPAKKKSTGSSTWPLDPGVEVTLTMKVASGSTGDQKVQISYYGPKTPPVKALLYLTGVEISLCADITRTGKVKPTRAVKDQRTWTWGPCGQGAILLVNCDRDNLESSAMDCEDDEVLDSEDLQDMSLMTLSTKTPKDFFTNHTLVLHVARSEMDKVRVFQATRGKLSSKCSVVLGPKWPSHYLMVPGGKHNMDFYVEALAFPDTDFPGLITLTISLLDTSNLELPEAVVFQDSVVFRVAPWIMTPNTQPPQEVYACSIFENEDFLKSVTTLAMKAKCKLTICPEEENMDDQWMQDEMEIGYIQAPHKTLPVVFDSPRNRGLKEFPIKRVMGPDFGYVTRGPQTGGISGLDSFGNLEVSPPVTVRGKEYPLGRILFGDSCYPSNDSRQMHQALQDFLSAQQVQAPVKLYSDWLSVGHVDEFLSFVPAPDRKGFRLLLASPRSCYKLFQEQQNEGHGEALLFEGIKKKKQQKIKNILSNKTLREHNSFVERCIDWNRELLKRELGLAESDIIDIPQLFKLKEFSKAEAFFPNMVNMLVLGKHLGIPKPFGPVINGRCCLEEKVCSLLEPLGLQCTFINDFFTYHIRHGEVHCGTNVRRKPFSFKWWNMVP
LYPLA2 counter: LYPLA2 (human) inhibition in PME1 counter-screen; recombinant LYPLA2, FP-Rh probe fluorescence polarization; inhibition, % at 5.9 µM; 320,000 compounds, 0.38% hits; AID 2177;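 active means inhibition above the screen-wide mean plus 3 SD, limit set per campaign, cut at about 26% in these data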;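 further: 0% = LYPLA2 with DMSO and 100% = wells lacking LYPLA2 enzyme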
GSTO1 counter: GSTO1 inhibition, counter-screen for RBBP9 inhibitors | P78417 | recombinant GSTO1, activity-based probe fluorescence polarization | inhibition, % at 5.96 µM | 300,000 compounds, 1.1% hits | AID 1974;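 active means inhibition above the campaign mean inhibition plus 3 SD, cut at about 35% in these data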;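 further: 0% = GSTO1-1 with DMSO and 100% = wells lacking GSTO1-1 enzyme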
ZTA counter: ZTA (EBV) inhibition in EBNA-1 counter-screen. inhibition, % at 11 µM. ZTA-DNA binding, fluorescence polarization. 320,000 compounds, 0.15% hits. AID 2234. P03206; in the data active means inhibition above about 33%
Zta DNA confirm: EBV ZTA DNA binding inhibition, confirmation | shares compounds with ZTA counter | Zta-ZRE DNA binding, fluorescence polarization | inhibition, % at 11.1 µM | 320 compounds, 30% hits | AID 2361;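 active means mean inhibition across triplicate runs above the hit threshold derived for the original primary screen, cut at about 33% in these data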;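 further: 0% = Zta with DMSO and 100% = wells lacking Zta protein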
EBNA-1 counter: EBNA-1 DNA binding inhibition, counter-screen for ZTA. shares compounds with ZTA counter. fluorescence polarization. inhibition, % at 14.8 µM. 320 tested, under 10 active. AID 2362; call rule not given here
PAD4 FP conf: PAD4 (human) inhibition, confirmed. shares compounds with PAD4 FP inh. inhibition, % at 6.36 µM. recombinant PAD4, RCA probe fluorescence polarization. 1,200 compounds, 28% hits;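 active means mean inhibition across replicates above the hit cutoff set by the earlier primary screen, cut at about 15% in these data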;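 further: inhibitors block active-site labeling by the probe so polarization falls; 0% = PAD4 with probe and DMSO and 100% = probe without PAD4 enzyme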
Numbers without * were called inactive; . = not tested or not shown.

SMILES	EBNA-1 inh	LYPLA1 inh	PAD4 FP inh	LYPLA2 counter	GSTO1 counter	ZTA counter	PAD4 FP conf	others
O=C(CCC(=O)N1CCN(Cc2ccccc2)CC1)Nc1nnc(C2CCCCC2)s1	-7	-6	4	2	-1	-4	.
O=C(Nc1ccccc1-c1ccccc1)c1ccccc1	-8	2	1	7	6	0	.
COc1ccc(Br)cc1C1CC(=O)C(C)C(c2cc(Br)ccc2OC)N1 (stereo not drawn)	-8	-7	-4	-9	-5	-9	.
Cc1cc(OCC(=O)N2CCN(c3ccccn3)CC2)c(C)cc1Br	-3	2	-2	6	6	-4	.
Cc1cc(N2CCN(c3ccc([N+](=O)[O-])c4cccnc34)CC2)c2ccccc2n1	10	6	0	-1	5	-16	.
NC(=O)CSc1nc2sc3c(c2c2ncnn12)CCCC3	-4	-6	2	-3	-3	38*	.	Zta DNA confirm=6;EBNA-1 counter=3
Cn1nnnc1Sc1ncnc2scc(-c3cc4ccccc4o3)c12	.	-4	16*	2	.	38*	13	Zta DNA confirm=30;EBNA-1 counter=-9
CCOc1ccc2c(c1)-c1c(ssc1=S)C(C)(C)N2C(=O)c1ccco1	0	-1	17*	-2	0	7	16*
CCCCn1c(N)c(N(CCC(C)C)C(=O)C2=NN(c3cc(C)ccc3C)C(=O)CC2)c(=O)[nH]c1=O	5	0	3	4	0	-2	.
Cc1ccc(NC(=O)c2ccc3c(c2)OCCO3)nc1	-17	-4	16*	-9	-3	-6	12
O=C(COC(=O)c1cc(-c2cccc3ccccc23)nc2ccccc12)NC1CCS(=O)(=O)C1 (stereo not drawn)	-2	14	65*	19	10	18	24*
Cc1ccc(S(=O)(=O)NCc2ccc(C(=O)N3CCc4ccccc4C3)cc2)cc1	-12	-5	-2	10	-4	6	.
CC1CN(S(=O)(=O)c2cccc(C(=O)NCCc3ccc(S(N)(=O)=O)cc3)c2)CC(C)O1 (stereo not drawn)	.	.	4	.	.	.	.
COc1ccc(C(C[N+](=O)[O-])c2c(C)[nH]n(-c3ccccc3)c2=O)cc1 (stereo not drawn)	-3	1	17*	5	82*	5	11
NS(=O)(=O)c1ccc(NC(=S)N2CCC(Cc3ccccc3)CC2)cc1	2	0	-7	6	7	6	.
Cc1ccc(NC(=O)NC2CCN(S(=O)(=O)c3ccc(F)cc3)CC2)cc1	14	-2	2	4	1	-3	.
CCC1CCCCN1CCCNC(=O)c1ccc(CS(=O)(=O)c2ccc(Br)cc2)o1 (stereo not drawn)	7	-3	3	6	-3	1	.
C#CCOCCOCCOCCNc1nc(N2CCN(C(=O)CCCCCCCCCCNC(=O)Cn3cc(CCCCCN)nn3)CC2)nc(N2CCN(C(=O)CCCCCCCCCCNC(=O)[C@H]([C@@H](C)CC)n3cc(CCCCN=C(N)N)nn3)CC2)n1	3	3	-1	24	-5	61*	.	Zta DNA confirm=48*;EBNA-1 counter=-11
O=C(O)c1ccc(S(=O)(=O)c2ccc3c(c2)C(=O)N(c2ccc(O)cc2)C3=O)cc1	15	1	62*	4	15	5	4
Nc1ccc(-c2c3ccc(=O)cc-3oc3cc(O)ccc23)c(C(=O)O)c1	.	7	21*	2	.	7	15
CCOc1cc(N2CCOCC2)c(OCC)cc1NC(=O)CSc1ncccc1C(=O)O	.	.	39*	.	.	.	2
COc1ccc(-c2cc(=O)[nH][nH]2)cc1	7	3	56*	17	24	-5	-5
O=C(O)c1ccc(-c2ccc(/C=N/Nc3ccc([N+](=O)[O-])cc3)o2)cc1	-2	4	-8	24	-7	6	.
CCn1c(CSc2ncn[nH]2)nc2cc(C(=O)O)ccc21	6	4	22*	10	6	-11	15*
COc1ccc(C2=NN(c3ccccc3)C(=O)/C2=C\c2ccc(O)c(OC)c2)cc1	7	0	67*	-2	54*	11	-2
SMILES	EBNA-1 inh	LYPLA1 inh	PAD4 FP inh	LYPLA2 counter	GSTO1 counter	ZTA counter	PAD4 FP conf	others
C#CCOCCOCCOCCNc1nc(N2CCN(C(=O)CCCCCCCCCCNC(=O)[C@H]([C@@H](C)CC)n3cc(CCCCN=C(N)N)nn3)CC2)nc(N2CCN(C(=O)CCCCCCCCCCNC(=O)[C@H](CCCCN)n3cc(C)nn3)CC2)n1	6	-3	-14	24	-1	56*	.	Zta DNA confirm=68*;EBNA-1 counter=-9
Cc1ccc(F)c(CNC(=O)C2CCC(=O)N(Cc3ccccn3)C2)c1F (stereo not drawn)	-1	0	-2	1	6	6	.
Cc1cccc(CC2CC(=O)N(c3ccc(C)cc3Br)C2=O)c1 (stereo not drawn)	2	-4	1	-3	1	9	.
O=C(COC(=O)C1=COCCO1)NC1CCCCC1	-10	-2	-3	-4	-11	2	.
C[C@@]12C(=O)Nc3cc(Cl)ccc3C(=O)N1[C@H]1c3cc(Br)ccc3OC[C@@H]1[C@@H]2c1ccccc1	-11	-22	-6	-45	-17	-6	.
O=C(Nc1cccc2ccccc12)NC1CCCCC1O (stereo not drawn)	-2	-5	-5	15	-1	58*	.	Zta DNA confirm=-5;EBNA-1 counter=-6
O=C(Nc1cccc2ncccc12)c1cccc(F)c1	2	-2	-5	3	-7	-6	.
COC(=O)c1sccc1NC(=O)CC1NCCNC1=O (stereo not drawn)	-17	1	-5	-3	2	1	.
Cc1cccc2c1NC(C)CC2C (stereo not drawn)	21	3	15*	6	19	97*	5	Zta DNA confirm=12;EBNA-1 counter=-7
CCOC(=O)/C(C#N)=C/C=C1\C=Cc2ccccc2N1CC	3	3	87*	1	-24	0	19*
Cc1ccc2nc(-c3ccc(SCC(=O)Nc4nc(C)cs4)nc3)[nH]c2c1	10	-7	-5	-18	-7	48*	.	Zta DNA confirm=-1;EBNA-1 counter=23
CC1CN(C(=O)COC(=O)Cc2c(F)cccc2Cl)CC(C)O1 (stereo not drawn)	.	7	-6	9	.	-16	.
O=C(COc1ccc2ccccc2c1)N[C@@H](C(=O)O)c1ccc(O)cc1	-9	1	-3	-4	5	-6	.
CC1=NN(c2ccccc2)C(=O)/C1=C/N(C)C	6	4	-10	-3	8	28	.
C=CCN(C(=O)c1csnn1)C(C(=O)NCc1ccc(F)cc1)c1ccc(F)cc1 (stereo not drawn)	-17	6	15*	7	0	-17	-7
CCN(CC)c1ccc(N=Cc2ccc(N(CC)CC)cc2O)cc1	129*	0	17*	-5	57*	192*	-3
CCS(=O)CC(=O)Nc1c(-c2ccccc2)oc2ccccc2c1=O (stereo not drawn)	-4	3	-6	4	-1	0	.
COc1cc(NC2c3ccccc3C(=O)N2Cc2ccccc2Cl)cc(OC)c1 (stereo not drawn)	-11	1	58*	1	2	-7	16*
Cc1cccc(N(C)S(=O)(=O)c2ccc3[nH]cc(C(=O)N4CCOCC4)c(=O)c3c2)c1	-6	-1	-1	3	-4	-4	.
CCN(CCO)c1ccc(NC(=S)Nc2cccc(S(=O)(=O)N(C)C)c2)cc1	23	0	40*	-4	29	41*	-1	Zta DNA confirm=9;EBNA-1 counter=3

Compound activity deposited in PubChem by The Scripps Research Institute Molecular Screening Center.
